Measurements published in PubChem BioAssay.
The source made the active and inactive calls.

What was measured:
[1] = system: Human papillomavirus type 1a protein E7 (residues 44-93); assay: small molecules binding HPV E7 44-93 – biochemical, small-molecule microarray, residues 44-93, 635 nm fluorescence, primary screen (AID 1108); conditions: fluorescence 635 nm, higher = more signal;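 also: E7 fragment applied at 1 µg/mL in TBST for 1 h at 4 C; score combines spot fluorescence with its signal to noise ratio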
[2] = hepatitis C replication reporter changes, two-sided – Huh7 cells, luciferase reporter, HCV replication inhibitor project, primary screen (AID 1109); conditions: Huh7 HCV replicon luciferase reporter, 48 h; higher = more signal;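 also: huh7 hepatoma cells harbouring a luciferase neomycin HCV replicon reporter; luciferase luminescence as measure of HCV replicon replication; test concentration not given here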
[3] = molecular target: Left-right determination factor 2 (Homo sapiens) (UniProt O00292); assay: small molecules binding LEFTY2 protein – biochemical, small-molecule microarray, 635 nm fluorescence scan, primary screen (AID 1110); conditions: higher = more signal
[4] = molecular target: Calmodulin-1 (Homo sapiens) (UniProt P0DP23); assay: small molecules binding calmodulin-1 with EGTA – biochemical, small-molecule microarray, Cy5-labelled CALM1, profiling panel (AID 1111); conditions: Cy5-CALM1 binding fluorescence, higher = more signal;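 also: labelled calmodulin applied in Tris saline Tween buffer holding calcium plus EGTA and DTT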
[5] = molecular target: Calmodulin-1 (Homo sapiens) (UniProt P0DP23); assay: small molecules binding Ca-loaded calmodulin-1 – biochemical, small-molecule microarray, Cy5-labelled CALM1, plus calcium, artefact control for SMM control-protein annotation, profiling panel (AID 1112); conditions: Cy5-CALM1 binding fluorescence, higher = more signal;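 also: score merges spot fluorescence with signal to noise from triplicate slides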
[6] = probe aWnt5a binding to arrayed compounds – biochemical, biotinylated probe, 635/667 nm fluorescence, primary screen (AID 1113); conditions: small-molecule microarray, higher = more signal;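 also: score merges 667 nm fluorescence intensity with signal-to-noise per printed feature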
[7] = probe aShh binding to arrayed compounds – biochemical, biotinylated probe, 635/667 nm fluorescence, primary screen (AID 1114); conditions: small-molecule microarray, higher = more signal;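 also: probe is biotin-labelled aShh protein from a stem cell growth factor screen; measures binding of labelled protein to compounds printed on the slide; score merges feature fluorescence at 667 nm with signal-to-noise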
[8] = probe aNog binding to arrayed compounds – biochemical, biotinylated probe, 635/667 nm fluorescence, primary screen (AID 1115); conditions: small-molecule microarray, higher = more signal;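 also: probe is biotinylated aNog protein used at 0.15 µg/mL for 1 h at 4 C; z-score combines 667 nm fluorescence of each spot with its signal to noise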
[9] = molecular target: Torsin-1A-interacting protein 1 (Homo sapiens) (UniProt Q5JTV8); assay: compound microarray binding of lysate hLAP1 – cell lysate, small-molecule microarray, COS7 lysate, 635/667 nm fluorescence, primary screen (AID 1116); conditions: 635 nm fluorescence, higher = more signal
[10] = molecular target: Alpha-bungarotoxin (Bungarus multicinctus) (UniProt P60615); assay: compounds binding labelled alpha-BTX control protein – biochemical, small-molecule microarray, Alexa647 label, 635/667 nm fluorescence, artefact control for SMM control protein annotation, profiling panel (AID 1117); conditions: alpha-BTX-A647 binding fluorescence, higher = more signal
[11] = molecular target: Albumin (Bos taurus) (UniProt P02769); assay: compounds binding labelled BSA control protein – biochemical, small-molecule microarray, Alexa647 label, 635/667 nm fluorescence, artefact control for SMM control protein annotation, profiling panel (AID 1118); conditions: BSA-A647 binding, fluorescence 635 nm, higher = more signal;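 also: score merges 667 nm emission intensity and signal-to-noise per printed compound spot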
[12] = probe aXIP binding to arrayed compounds – biochemical, NeuroSMM set, 635/667 nm fluorescence, primary screen (AID 1119); conditions: small-molecule microarray, higher = more signal, called active from +8 up or from −8 down;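 also: probe is the protein aXip251-270 applied at 1 µg/mL to compound-printed slides; binding of probe to printed compounds measured as 667 nm fluorescence plus signal to noise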
[13] = probe aNOTCH3 binding on compound microarray – biochemical, small-molecule microarray, 635/667 nm fluorescence, primary screen (AID 1120); conditions: higher = more signal;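 also: probe is a biotin-tagged antibody raised against NOTCH3 rather than NOTCH3 protein; score merges spot fluorescence near 667 nm with spot signal to noise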
[14] = probe aNOTCH2 binding on compound microarray – biochemical, small-molecule microarray, 635/667 nm fluorescence, primary screen (AID 1121); conditions: higher = more signal;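 also: score merges feature fluorescence read at 667 nm with its signal to noise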
[15] = molecular target: Carbonic anhydrase 2 (Homo sapiens) (UniProt P00918); assay: compounds binding carbonic anhydrase 2 – biochemical, small-molecule microarray, Alexa647-labelled CAII, profiling panel (AID 1122); conditions: CAII-A647 binding fluorescence, higher = more signal
[16] = COS7 lysate on small-molecule microarray, probe aHis, 635 nm (AID 1123); conditions: COS7 cell lysate, fluorescence, higher = more signal;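 also: z-score combines 667nm fluorescence intensity with signal-to-noise per printed compound spot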
[17] = probe aLAP1 signal on lysate-treated microarray – cell lysate, small-molecule microarray, COS7 lysate, primary screen (AID 1124); conditions: probe aLAP1, fluorescence, higher = more signal;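 also: lysate comes from COS7 cells expressing LAP1 and is applied at 0.3 µg/mL; score merges spot fluorescence near 667 nm with signal-to-noise over triplicate slides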
[18] = system: Sam68 (KHDRBS1); assay: compounds binding KHDRBS1 protein – biochemical, small-molecule microarray, 635 nm fluorescence, primary screen (AID 1125); conditions: higher = more signal;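 also: score merges 667 nm channel intensity with signal to noise over triplicate slides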
[19] = system: Chordin-like protein 2 (CHRDL2); assay: compounds binding chordin-like 2 – biochemical, small-molecule microarray, 635 nm fluorescence, primary screen (AID 1126); conditions: fluorescence 635 nm, higher = more signal;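 also: printed compound slides probed with Chrdl2 protein at 4 µg/mL for 1 h at 4 C; score merges 667 nm emission intensity with signal to noise over three replicate slides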
[20] = molecular target: Concanavalin-A (Canavalia ensiformis) (UniProt P02866); assay: compounds binding concanavalin A lectin – biochemical, small-molecule microarray, Alexa647 label, 635 nm, artefact control for SMM control protein annotation, primary screen (AID 1127); conditions: ConA-A647 binding fluorescence, higher = more signal;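 also: z combines 667 nm emission intensity with signal-to-noise across three replicate slides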
Concanavalin-A (Canavalia ensiformis), sequence (P02866 whole entry, looked up): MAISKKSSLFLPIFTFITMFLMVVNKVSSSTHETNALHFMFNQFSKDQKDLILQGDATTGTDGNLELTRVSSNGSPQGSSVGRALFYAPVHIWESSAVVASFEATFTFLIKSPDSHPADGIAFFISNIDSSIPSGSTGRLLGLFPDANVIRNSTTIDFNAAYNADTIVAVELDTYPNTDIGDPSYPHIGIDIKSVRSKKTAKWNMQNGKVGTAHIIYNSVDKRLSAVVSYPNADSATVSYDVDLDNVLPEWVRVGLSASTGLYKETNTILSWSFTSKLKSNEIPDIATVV

Left-right determination factor 2 (Homo sapiens), sequence (O00292 whole entry, looked up): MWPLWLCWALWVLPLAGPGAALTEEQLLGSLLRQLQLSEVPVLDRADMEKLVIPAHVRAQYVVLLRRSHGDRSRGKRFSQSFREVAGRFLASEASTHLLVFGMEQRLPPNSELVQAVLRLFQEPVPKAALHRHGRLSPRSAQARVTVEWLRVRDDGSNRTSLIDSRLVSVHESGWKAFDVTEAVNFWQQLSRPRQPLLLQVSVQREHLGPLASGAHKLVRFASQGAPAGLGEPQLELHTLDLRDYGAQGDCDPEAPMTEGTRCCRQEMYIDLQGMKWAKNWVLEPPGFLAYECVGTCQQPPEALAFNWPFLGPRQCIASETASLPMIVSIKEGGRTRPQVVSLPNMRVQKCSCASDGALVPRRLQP
Alpha-bungarotoxin (Bungarus multicinctus), sequence (P60615 whole entry, looked up): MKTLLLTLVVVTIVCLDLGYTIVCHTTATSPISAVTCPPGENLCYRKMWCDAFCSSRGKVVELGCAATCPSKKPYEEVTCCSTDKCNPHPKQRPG
Torsin-1A-interacting protein 1 (Homo sapiens), sequence (Q5JTV8 whole entry, looked up): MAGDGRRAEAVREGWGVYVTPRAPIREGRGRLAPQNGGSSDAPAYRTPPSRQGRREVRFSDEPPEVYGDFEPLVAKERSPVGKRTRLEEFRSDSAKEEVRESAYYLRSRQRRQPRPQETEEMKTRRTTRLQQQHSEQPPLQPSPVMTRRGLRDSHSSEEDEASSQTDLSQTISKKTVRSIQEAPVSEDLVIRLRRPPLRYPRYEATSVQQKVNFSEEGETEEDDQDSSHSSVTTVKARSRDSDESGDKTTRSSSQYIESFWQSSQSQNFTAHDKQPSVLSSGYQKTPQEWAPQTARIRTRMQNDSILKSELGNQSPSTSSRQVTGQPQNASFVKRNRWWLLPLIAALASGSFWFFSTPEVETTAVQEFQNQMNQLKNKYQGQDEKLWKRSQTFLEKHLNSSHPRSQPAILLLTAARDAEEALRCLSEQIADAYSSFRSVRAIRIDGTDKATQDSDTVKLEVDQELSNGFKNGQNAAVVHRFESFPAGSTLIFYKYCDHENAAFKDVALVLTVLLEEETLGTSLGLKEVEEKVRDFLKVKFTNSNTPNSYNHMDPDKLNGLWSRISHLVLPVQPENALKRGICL
Albumin (Bos taurus), sequence (P02769 whole entry, looked up): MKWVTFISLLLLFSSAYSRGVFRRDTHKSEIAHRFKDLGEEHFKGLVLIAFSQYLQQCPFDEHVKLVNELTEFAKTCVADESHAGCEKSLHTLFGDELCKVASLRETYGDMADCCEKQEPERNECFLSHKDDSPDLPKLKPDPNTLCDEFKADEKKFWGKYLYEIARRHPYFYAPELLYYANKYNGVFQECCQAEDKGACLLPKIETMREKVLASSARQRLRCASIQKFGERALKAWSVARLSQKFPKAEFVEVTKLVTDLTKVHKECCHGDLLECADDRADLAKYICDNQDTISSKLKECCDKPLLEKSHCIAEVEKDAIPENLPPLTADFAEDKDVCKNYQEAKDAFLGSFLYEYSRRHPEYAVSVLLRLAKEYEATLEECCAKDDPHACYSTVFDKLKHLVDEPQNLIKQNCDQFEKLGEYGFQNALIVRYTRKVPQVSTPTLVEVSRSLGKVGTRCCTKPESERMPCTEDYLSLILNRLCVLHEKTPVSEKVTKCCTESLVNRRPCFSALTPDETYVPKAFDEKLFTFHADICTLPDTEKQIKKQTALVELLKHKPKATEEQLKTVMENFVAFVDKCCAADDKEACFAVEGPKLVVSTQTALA

SMILES | composite z-score [1] | z-score [2] | composite z-score [3] | composite z-score [4] | composite z-score [5] | composite z-score [6] | composite z-score [7] | composite z-score [8] | composite z-score [9] | composite z-score [10] | composite z-score [11] | composite Z-score [12] | composite z-score [13] | composite z-score [14] | composite z-score [15] | composite z-score [16] | composite z-score [17] | composite z-score [18] | composite z-score [19] | composite z-score [20]
CCOC(=O)[C@H](Cc1ccccc1)NC(=O)CCC1CC(OC(=O)NCCc2ccc(F)cc2)CC2(CCCC(COC(=O)NCc3ccccc3)O2)O1 (stereo not given in full) | 1.29 | -0.929 | 0.829 | 0.774 | -0.129 | -0.157 | 1.15 | -0.118 | 0.601 | 0.154 | 0.0213 | 0.42 (inactive) | -0.0711 | -0.124 | 0.108 | 0.244 | -0.106 | 1.2 | 0.468 | 0.477
CON=C[C@@H](C)[C@H](OCc1ccccc1)C(C)C | -0.933 | -0.131 | 0.418 | -0.442 | -0.418 | -0.0882 | -0.419 | -0.204 | 1.15 | -0.11 | -0.784 | -0.47 (inactive) | -0.0647 | -0.162 | -0.269 | -0.606 | -0.0291 | -0.295 | 0.54 | -0.413
CCN1C(=O)[C@H]2[C@H]3[C@H](O)[C@H](O)CC(=O)[C@@H]3CC[C@H]2C1=O | 0.869 | 0.105 | 0.685 | 0.0536 | -0.493 | -0.192 | -0.138 | -0.237 | 0.467 | 0.488 | 0.4 | -0.141 (inactive) | -0.0377 | -0.179 | 0.0044 | 0.304 | 0.335 | 0.826 | 0.503 | 0.735
C[C@H]1Cc2c(COc3ccccc3)nc3c(c2CO1)CN(CCOc1ccccc1)CC3 | 1.14 | -0.228 | 0.635 | 0.625 | -0.255 | -0.172 | 0.0144 | -0.502 | 0.647 | 0.161 | -0.16 | -0.711 (inactive) | 0.0282 | -0.0746 | 0.635 | 1.14 | 0.282 | 1.32 | 0.522 | 1.08
CC[C@@H](c1ccccc1)n1c(=O)n2n(c1=O)[C@H]1[C@H](O)[C@@H]3O[C@@H]3C(=NOC[C@@H](O)COCc3ccco3)[C@H]1CC2 | -0.629 | -2.55 | 0.0632 | -1.26 | -1.51 | -0.145 | -0.276 | 0.618 | -0.298 | -0.201 | -0.368 | 0.615 (inactive) | -0.232 | -0.133 | 0.04 | -0.997 | -0.955 | -0.758 | 0.726 | -0.757
COC(=O)[C@H](C)NC(=O)CCC1CC(OC(=O)NCCc2ccc(F)cc2)CC2(CCCC(COC(=O)NCc3cccc(C(F)(F)F)c3)O2)O1 (stereo not given in full) | 0.518 | -0.377 | 0.749 | -0.0669 | -0.23 | -0.146 | -0.59 | -0.302 | 0.322 | -0.131 | 0.0516 | 0.116 (inactive) | 0.133 | -0.0652 | 0.193 | 0.702 | -0.363 | 0.267 | 0.208 | 0.401
CC1O[C@H]2C3=C(C(=O)[C@@H]4O[C@@H]4[C@H]3O)[C@@H]1C1[C@@H](C)OC=C3[C@H](O)C4O[C@@H]4C(=NOCc4ccccc4)[C@]312 (stereo not given in full) | -0.768 | -3.71 | 0.18 | -0.472 | -0.177 | -0.0519 | 0.225 | -0.347 | -0.192 | -0.725 | -0.26 | 0.0463 (inactive) | -0.125 | -0.14 | -0.279 | 0.355 | -0.136 | -0.221 | 0.0959 | -0.207
CCCNC(=O)OC[C@H]1O[C@H](CCON=Cc2ccc(C(=O)N3[C@H](c4ccc(C)cc4)[C@@H](C)CC[C@H]3C(=O)OC)cc2)C=C[C@@H]1Oc1ccc(OC)cc1 | 0.993 | -1.85 | 0.534 | 0.263 | -0.0711 | 0.111 | -0.493 | -0.0234 | 0.943 | 0.497 | 0.315 | 0.0856 (inactive) | -0.321 | -0.172 | -0.0309 | 0.526 | 0.735 | 1.08 | 0.274 | 0.279
CCOC(=O)[C@H](CC(C)C)NC(=O)CCC1CC(OC(=O)NCc2ccc3c(c2)OCO3)CC2(CCCC(COC(=O)NCC(c3ccccc3)c3ccccc3)O2)O1 (stereo not given in full) | 0.506 | -0.0319 | 0.426 | -0.378 | -0.443 | -0.169 | -0.262 | -0.137 | 0.126 | 0.443 | 0.23 | 0.142 (inactive) | 0.0876 | -0.147 | 0.538 | 0.674 | -0.144 | 0.714 | 0.0432 | 1.09
CCOC(=O)[C@H](Cc1ccccc1)NC(=O)CCC1CC(OC(=O)NCc2cccc3ccccc23)CC2(CCCC(COC(=O)NCC(c3ccccc3)c3ccccc3)O2)O1 (stereo not given in full) | 0.313 | -1.46 | 0.567 | -0.328 | -0.43 | -0.096 | -0.2 | -0.187 | 0.18 | -0.0602 | 0.313 | 0.793 (inactive) | 0.062 | -0.169 | 0.394 | 0.468 | -0.0448 | 0.914 | 0.203 | 0.256
CO[C@H]1COC(=O)CC=C[C@@H](C)[C@H](OC)COC(=O)CCC[C@@H]1C | -1.16 | -1.3 | 0.797 | -1.03 | -1.29 | -0.0751 | -0.0709 | -0.238 | 0.389 | -0.069 | -0.913 | 0.0032 (inactive) | -0.149 | -0.118 | -0.601 | 0.302 | 0.923 | 0.0465 | 1.41 | -0.819
C[C@@H](c1ccccc1)N1C(=O)[C@H]2[C@H]3[C@H](O)[C@H](O)CC(=NOCc4ccccc4)[C@H]3CC[C@H]2C1=O | 1.43 | 0.547 | 0.491 | 0.209 | -0.298 | -0.0635 | -0.0626 | -0.425 | 0.826 | 0.571 | 0.437 | -0.325 (inactive) | -0.0288 | -0.147 | 0.388 | 0.797 | 0.771 | 1.17 | 0.365 | 0.951
CCC(=O)[C@@]1(O)C(=O)N2C(=C3C(=O)OCC[C@@H]31)N(Cc1ccccc1)C(C)=C(C(=O)OC)[C@H]2c1ccccc1 | 0.403 | 0.0779 | 0.366 | -0.368 | -0.478 | 0.0108 | -0.221 | -0.369 | 0.478 | -0.0321 | -0.111 | 0.256 (inactive) | 0.0597 | -0.158 | -0.109 | 0.0028 | 0.137 | 0.431 | 0.627 | 0.602
CO[C@@H]1COC(=O)CC=C[C@@H](C)[C@@H]2C=C[C@H](O)[C@@H](COC(=O)CC=C[C@H]1C)O2 | -0.913 | 0.0581 | 1.5 | -1.12 | -2.14 | -0.224 | -0.0146 | -0.349 | 0.27 | 0.149 | -0.806 | 0.718 (inactive) | -0.124 | -0.166 | -0.257 | -1.01 | 0.146 | 0.141 | 1.14 | -0.629
